# Laboratory results from the supplement of paper PMC13094657.
# ± gives the standard deviation of the averaged measurements.
# How the values were obtained:
# MDA-MB-231 [1] = assay: cell viability relative to vehicle unstimulated control (fraction); higher = more viable cells; conditions: pre-treatment time: 18 h then 24 h IFNg/TNF
# MDA-MB-231 [2] = assay: kynurenine production, fold change vs DMSO IFNg/TNF control; higher = more kynurenine produced (less inhibition); conditions: pre-treatment time: 18 h then 24 h IFNg/TNF
# Method in brief: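 MDA-MB-231 cells (7 × 10^4/well, 96-well plates, seeded 24 h earlier) were pre-treated 18 h with each natural product in 0.1% DMSO, then stimulated 24 h with IFNγ (1 U/ml) and TNF (6.25 ng/ml) at 37°C. Supernatant kynurenine was read at 492 nm after trichloroacetic acid and p-dimethylaminobenzaldehyde treatment, against 0–100 μM standards. Kynurenine production is the fold change over cytokine-stimulated vehicle wells on the same plate, averaged over duplicate plates in the first screening round.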
# 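Wherever cell viability relative to vehicle unstimulated control is given: viability of the cells left after supernatant collection, read with Deep Blue dye added for 4 h, as absorbance at 570 nm minus 600 nm.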
structure (smiles),measurement,setting,value
COC(=O)C1=CO[C@@H](O[C@@H]2O[C@H](CO)[C@@H](O)[C@H](O)[C@H]2O)[C@H]2[C@@H]1[C@H](O)C[C@]2(C)OC(C)=O [Barlerin] (compound dose: 10 uM),cell viability,MDA-MB-231 [1],1.01 ± 0.02
same,kynurenine production,MDA-MB-231 [2],0.884 ± 0.11
CC(=O)O[C@H]1C(=O)[C@@]2(C)[C@H]([C@H](OC(=O)c3ccccc3)[C@]3(O)C[C@H](OC(=O)[C@H](O)[C@@H](NC(=O)c4ccccc4)c4ccccc4)C(C)=C1C3(C)C)[C@]1(OC(C)=O)CO[C@@H]1C[C@@H]2O [7-epi-Taxol] (compound dose: 10 uM),cell viability,MDA-MB-231 [1],0.791 ± 0.032
same,kynurenine production,MDA-MB-231 [2],0.3 ± 0.026
CC(C)=CCC[C@](C)(O)[C@H]1CC[C@]2(C)[C@@H]1[C@H](O)C[C@@H]1[C@@]3(C)CC[C@H](O)C(C)(C)[C@@H]3[C@@H](O[C@@H]3O[C@H](CO)[C@@H](O)[C@H](O)[C@H]3O[C@@H]3O[C@@H](C)[C@H](O)[C@@H](O)[C@H]3O)C[C@]12C [Ginsenoside Rg2] (compound dose: 10 uM),cell viability,MDA-MB-231 [1],1.01 ± 0.095
same,kynurenine production,MDA-MB-231 [2],0.974 ± 0.061
CC(CCC(OC1OC(CO)C(O)C(O)C1OC1OC(CO)C(O)C(O)C1O)C(C)(C)O)C1CCC2(C)C3CC=C4C(CCC(OC5OC(COC6OC(CO)C(O)C(O)C6O)C(O)C(O)C5O)C4(C)C)C3(C)C(O)CC12C (stereo not given) [Mogroside IV] (compound dose: 10 uM),cell viability,MDA-MB-231 [1],0.996 ± 0.11
same,kynurenine production,MDA-MB-231 [2],1.12 ± 0.23
O=C(O)C1=CO[C@@H](O[C@@H]2O[C@H](CO)[C@@H](O)[C@H](O)[C@H]2O)[C@@H]2C(CO)=C[C@H](O)[C@H]12 [Deacetylasperulosidic acid] (compound dose: 10 uM),cell viability,MDA-MB-231 [1],1.01 ± 0.024
same,kynurenine production,MDA-MB-231 [2],1.07 ± 0.041
C=C(C)[C@@H]1CC=C(CO)CC1 [(S)-(-)-Perillyl alcohol] (compound dose: 10 uM),cell viability,MDA-MB-231 [1],0.984 ± 0.02
same,kynurenine production,MDA-MB-231 [2],1.19 ± 0.25
CC1(C)CC[C@]2(C(=O)O[C@@H]3O[C@H](CO)[C@@H](O)[C@H](O)[C@H]3O)CC[C@]3(C)C(=CC[C@@H]4[C@@]5(C)CC[C@H](O[C@@H]6O[C@H](C(=O)O)[C@@H](O)[C@H](O)[C@H]6O[C@H]6OC[C@@H](O)[C@H](O)[C@H]6O)C(C)(C)[C@@H]5CC[C@]43C)[C@@H]2C1 [Pseudoginsenoside RT1] (compound dose: 10 uM),cell viability,MDA-MB-231 [1],0.9758 ± 0.0023
same,kynurenine production,MDA-MB-231 [2],0.988 ± 0.14
CC(C)=CCC[C@@H](C)CC=O [(R)-(+)-Citronellal] (compound dose: 10 uM),cell viability,MDA-MB-231 [1],1.07 ± 0.035
same,kynurenine production,MDA-MB-231 [2],1.44 ± 0.056
C=C(C)[C@@H]1CC[C@]2(CO)CC[C@]3(C)[C@H](CC[C@@H]4[C@@]5(C)CC[C@H](O)C(C)(C)[C@@H]5CC[C@]43C)[C@@H]12 [Betulin] (compound dose: 2 uM),cell viability,MDA-MB-231 [1],0.842 ± 0.04
same,kynurenine production,MDA-MB-231 [2],0.826 ± 0.13
C[C@H]1[C@H](C)CC[C@]2(C(=O)O)CC[C@]3(C)C(=CC[C@@H]4[C@@]5(C)CC[C@H](O)C(C)(C)[C@@H]5CC[C@]43C)[C@H]12 [3-Epiursolic Acid] (compound dose: 10 uM),cell viability,MDA-MB-231 [1],1.02 ± 0.045
same,kynurenine production,MDA-MB-231 [2],0.649 ± 0.08
